High-throughput results from PubChem.
Sampled rows, rich in hits. Any-hit rate of the full collection: about 17%.
DT40 TDP1 no CPT = qHTS for Inhibitors of human tyrosyl-DNA phosphodiesterase 1 (TDP1): qHTS in cells in absence of CPT; Potency, µM (series often up to 46.2 µM), inactives show at the top dose activity change, negative = growth inhibition, actives largely listed as inhibitors; AID 686978, 2013; DT40 Tdp1-/- hTDP1 cells, no CPT, ATP luminescence, 48 h; 15% of 420,000 active; also: % is scaled to controls: 0 for no effect and ±100 for the full control effect; nearly all actives have a fitted effect of over 55% in size
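Camptothecin absent (DMSO only). Human TDP1-complemented DT40 knockout cells, 400 cells/well, 37 °C for minimum 48 hr; ATP measured via CellTiter-Glo, 30 min dark incubation, luminescence.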
ATXN2 expr inh = reduces ATXN2 reporter expression in HEK-293 cells. HEK-293 ATXN2-luciferase reporter, luminescence, 24 h. Potency, µM (doses to about 57 µM), without a hit: at the top dose activity change, negative = inhibition, hits mostly inhibitors. 0.72% of 360,000 active. AID 1745845; also: % is scaled to controls: 0 for no effect and ±100 for the full control effect; nearly all actives have a fitted effect of over 55% in size
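ATXN2-luciferase reporter cells (luciferase flanked by upstream and downstream ATXN2 gene portions) were treated 24 h at 37 °C with compounds at up to 57 uM. SteadyGlo luminescence gave expression; GF-AFC fluorescence gave viability.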
ATXN viability = viability counter-screen for ATXN expression inhibitors | AID 651635 | Potency, µM (titrated, usually from 56.7 µM), actives largely listed as cytotoxic | 0.49% of 400,000 active | S2 cells (HEK-293 line with an ATXN2-luciferase reporter) viability, CellTiter-Fluor protease fluorescence, 24 h; also: nearly all actives have a fitted effect of over 40% in size
TGFb SMAD3 inh = inhibitors of TGF-b signaling; HepG2 CAGA-GFP TGF-b/SMAD3 reporter, GFP fluorescence, 18 h; TGF-beta stimulated, 500 pg/mL final; Potency, µM (doses to about 46.1 µM), for the others: at the highest dose activity, negative = inhibition, most hits filed as inhibitors; 1.2% of 410,000 active; also: % is scaled to controls: 0 for no effect and ±100 for the full control effect; nearly all actives have a fitted effect of over 65% in size
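Per well, imaged GFP fluorescence of HEPG2 CAGA-GFP cells gives the signal; cells get compound, then TGF-beta (500 pg/mL final), 18 h at 37 degrees C; %Activity versus -TGF-beta and +DMSO controls.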
HepG2 viability = kills HepG2 cells in TGF-b inhibitor counter-screen | 0.76% of 410,000 active | HepG2 CAGA-GFP viability, ATP luminescence, 18 h | Potency, µM (titrated, usually from 46.1 µM), for inactives: top-dose activity change, negative = cytotoxicity, actives largely listed as cytotoxic
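HepG2 CAGA-GFP cells (1000/well, DMEM with 1% FBS) received compound, then TGF-beta at 500 pg/mL final, and were incubated 18 hours at 37 degrees C. Viability was read by CellTiter-Glo luminescence. Media-only wells were set as complete cell-killing and DMSO as no toxicity.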
TDP1 cell CPT = growth inhibition of DT40 Tdp1-/-;hTDP1 cells with camptothecin (screen for TDP1 inhibitors) | chicken DT40 Tdp1-/-;hTDP1 cells + 20 nM CPT, ATP luminescence, 48 h | Potency, µM (titrated, usually from 46.2 µM), for the others: at the top dose activity change, negative = growth inhibition, most hits filed as inhibitors | 12% of 420,000 active; also: % is scaled to controls: 0 for no effect and ±100 for the full control effect; nearly all actives have a fitted effect of over 55% in size
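Chicken DT40 Tdp1-/- cells complemented with human TDP1, 400 cells/well, exposed to compounds plus 20 nM camptothecin for at least 48 h at 37 C; viability read as ATP content by CellTiter-Glo luminescence.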
* hit, by the source's call; i = inactive; ? = inconclusive; . = no result given; ! = repeats disagree. Calls follow the shape of the dose curve; as a rule, active = well fitted curve in the direction sought with a large enough effect; inconclusive = small, poorly fitted or top-dose-only effect, or another doubt; inactive = no such curve, though single readings can be large; an effect the other way counts as inactive or inconclusive. Potency is read from the fitted curve at half-maximal effect.

SMILES	DT40 TDP1 no CPT	ATXN2 expr inh	ATXN viability	TGFb SMAD3 inh	HepG2 viability	TDP1 cell CPT
Cc1cccc(Nc2nc(N3CCOCC3)nc(N3CCOCC3)n2)c1	?	-29%	i	11%	-21%	9.2µM*
Cc1ccc(C)c(C(=O)OCC(=O)Nc2cccc(S(=O)(=O)N3CCCCC3)c2)c1	10µM*	?	i	?	-21%	18µM*
CCOc1ccc(C2Nc3ccccc3-c3nnc(SCc4ccccc4)nc3O2)cc1OC (centres undefined)	?	3%	i	8%	-21%	18µM*
CCn1c(SCC(=O)Nc2cc(OC)c(OC)c(OC)c2)nnc1-c1cccs1	21µM*	-6%	i	-24%	-14%	?
CCn1c(N)[n+](CC(=O)Nc2ccc(SC(F)F)cc2)c2ccccc21	13µM*	?	i	?	14µM*	?
O=C(NC1CC1)c1ccc(Cn2c(SCc3ccccc3F)nc3cccnc32)cc1	12µM*	.	.	?	-48%	21µM*
Cc1ccc(C2CC(c3cccs3)=NN2C(=O)CSc2nc3ccccc3o2)cc1 (centres undefined)	?	-3%	i	-22%	3%	15µM*
CNc1nc(C23CC4CC(CC(C4)C2)C3)cs1	?	-15%	i	-23%	-33%	?
O=C(CCn1c(=O)[nH]c2ccsc2c1=O)NCc1ccc(F)cc1	-5%	.	i	?	15%	-8%
COC(=O)c1ccccc1NC(=O)C1CCCN(C(=O)c2cnn(-c3ccc(F)cc3)c2-n2cccc2)C1 (centres undefined)	.	20%	i	0%	-4%	.
O=S(=O)(N/N=C/c1ccccc1F)c1ccccc1	23µM*	-37%	?	-11%	-9%	18µM*
COc1ccc(NC(=O)CN(C)C(=O)CSc2nc3ccccc3s2)cc1	?	12%	?	-27%	-4%	5%
COc1cccc(CNC(=O)c2ccc(-c3nc(COc4ccccc4)c(C)o3)cc2)c1	9.2µM*	-24%	i	-3%	0%	15µM*
CCCCN(CC)Cc1ccc(CNC(=S)Nc2ccc(C)cc2Cl)o1	18µM*	?	i	-23%	-32%	16µM*
Cc1ccc(NC(=O)CCS(=O)(=O)c2cccc3nonc23)c(Cl)c1	-19%	-2%	i	-5%	-9%	2%
CCCSc1nc2sc3c(c2c(=O)n1-c1ccc(C)cc1)CCCC3	9.2µM*	.	.	-3%	0%	?
O=C(c1cccnc1)C1CCCN(Cc2ccc3c(c2)CN(C(=O)c2cccc(Cl)c2)CCO3)C1 (centres undefined)	?	.	i	.	.	?
COC(=O)[C@@]12C[C@@H](CC(=O)NCCC(C)C)C(=O)N(Cc3cccc4ccccc34)C1=CCC(C)(C)C2	21µM*	.	.	.	.	?
O=C(Nc1cc(Cl)ccc1O)c1snnc1-c1ccccc1	16µM*	?	?	?	-5%	13µM*
COc1ccc(-c2c3c(nc4sc(C(=O)Nc5cccc(OC)c5)c(N)c24)CC(C)(C)CC3=O)cc1	13µM*	11%	i	-6%	2%	?
CC1(C(=O)Nc2ccc3c(c2)OCCO3)CN(S(C)(=O)=O)CC(=O)N1CCc1ccccc1F (centres undefined)	-20%	.	.	.	.	-18%
O=C(OCc1cc(=O)n2nc(-c3cccs3)sc2n1)c1ccc(F)cc1	-15%	5%	i	13%	-9%	-19%
O=C(Nc1ccc(Cl)cc1)c1ccc2c(c1)N(Cc1ccccc1)C(=O)c1ccccc1S2(=O)=O	23µM*	3%	i	?	-19%	16µM*
COc1ccc(C(C)(O)c2nc(-c3cccc(C(F)(F)F)c3)cs2)cc1 (centres undefined)	18µM*	-37%	?	?	-98%	26µM*
Cc1ccc(C(=O)N2CCCC(CCC(=O)N3CCN(c4ccccn4)CC3)C2)cc1 (centres undefined)	?	?	i	-22%	-21%	?
SMILES	DT40 TDP1 no CPT	ATXN2 expr inh	ATXN viability	TGFb SMAD3 inh	HepG2 viability	TDP1 cell CPT
N#Cc1sc(C(N)=O)c(-c2ccccc2)c1-c1ccccc1	-27%	-17%	i	20%	-38%	-28%
CCCCCCSc1cc(-c2nc3ccc(Cl)cn3c2NCCCC)ccc1OC	?	6%	i	9%	-1%	?
COC(=O)C1=C(C)N(Cc2ccc(OC)cc2)C(=O)/C1=C\c1ccco1	16µM*	-5%	i	25%	1%	26µM*
CCCC(C(=O)NC1=NCCS1)c1ccccc1 (centres undefined)	-17%	-9%	i	-26%	1%	-2%
CCCc1nc2ccccc2c(=O)n1CCc1ccccc1	9.2µM*	-18%	i	-1%	-2%	13µM*
COc1ccc(C)cc1NC(=O)N1CCCc2ccccc21	23µM*	14%	i	-16%	-16%	?
Cc1nc(NC(=O)C(C)(C)C)sc1C(=O)Cn1cc(-c2ccc(C(C)(C)C)cc2)nn1	?	11%	i	.	.	?
